Measured values from PubChem BioAssay AID1159606 (Sanford-Burnham Center for Chemical Genomics, 2016).
“And” between values parts separate entries of the source, which are not always exact repeats. Identical values can stand only once. About 7,300 (2%) of roughly 360,000 compounds were called active. The list comes from a sample in which actives are over-represented; it also holds similar structures and randomly drawn compounds. Values without a mark were called inactive. No stated cut-off is given here; in the data, active means inhibition above about 50%; inactive means the rest.

Test: inhibitors of TWEAK-Fn14 signaling, primary screen, luciferase reporter cells, uHTS (AID 1159606)
Conditions: TWEAK-stimulated Fn14 reporter cells, luciferase luminescence, 8 h; at 10 µM; stronger effect = higher value

Structure (SMILES)	inhibition
Cn1c2c(c(=O)n(C)c1=O)C(c1cccc([N+](=O)[O-])c1)Nc1ccccc1O2 (stereo unspecified)	-3.73%
CCC1(c2ccccc2)NC(=O)N(CC(=O)c2ccc3c(c2)OCO3)C1=O (stereo unspecified)	1.98%
Cc1cc(C(=O)COC(=O)CCCN2C(=O)c3ccccc3C2=O)c(C)n1C	5.35%
O=c1oc(/C=C/c2ccccc2)nc2ccccc12	55.3% (active)
O=C(CSC(=S)N1CCOCC1)c1ccccc1	71.9% (active)
O=C(NCc1ccc(F)cc1)c1cc(C2CCCCN2C(=O)C2CCCCC2)on1 (stereo unspecified)	32.6%
COCc1cc(=O)[nH]c2cc(NC(=O)C(F)(F)F)c(C)cc12	6.5%
COc1ccc2cc(C(=O)NCC3CCCO3)[nH]c2c1 (stereo unspecified)	-11.1%
O=S(=O)([N-]c1nc2ccccc2nc1-[n+]1ccc(Cc2ccccc2)cc1)c1ccc(Br)s1	101% (active)
CCN(CCCNC(=O)c1ccc2c(c1)NC(=O)CN2C)c1cccc(C)c1	82.5% (active)
NC(=NC(=O)c1ccccc1)N1CCOCC1	-6.39%
CCOc1ccc(-n2c(SC(C)C(=O)OC)nc3c(c2=O)SCC3)cc1 (stereo unspecified)	1.38%
COC(=O)C1(C(=O)OC)C/C=C\CN(S(=O)(=O)c2ccccc2[N+](=O)[O-])CCC1	-4.25%
Cn1c(SCC(=O)Nc2ccc(N3CCOCC3)cc2)nnc1C(F)(F)F	-2.56%
COc1ccc(C(=O)Nc2cc(S(=O)(=O)N3CCCC3)ccc2Cl)cc1	-16%
CSc1ncccc1C(=O)Nc1nc2ccc(F)cc2s1	76.2% (active)
Cc1noc(C)c1NC(=O)N(C)C[C@@H]1Oc2cc(Br)ccc2S(=O)(=O)N([C@@H](C)CO)C[C@H]1C	18.1%
CN1c2ccc([N+](=O)[O-])cc2C(C)(C)C12C=Cc1cc(C(=O)O)ccc1O2 (stereo unspecified)	0.62%
CN1CCN(C(=O)c2ccc(NC(=O)c3ccc(Br)o3)cc2)CC1	2.47%

Structure (SMILES)	inhibition
Cc1ccc(C)c(NC(=O)CN(C)C(=O)c2ccc3ncsc3c2)c1	1.46%
O=C(Nc1ccc2c(c1)OCCO2)C(C1CC1)N1CCC(Cc2ccccc2)CC1 (stereo unspecified)	-6.47%
COc1cccc(/C=C/c2ccc3ccccc3n2)c1OC(C)=O	86.8% (active)
CN1CCN(c2ccc(NC(=O)c3ccc4c(c3)OCCO4)cc2Cl)CC1	17.5%
O=C(NCc1ccc(F)cc1)C1CCN(C(=O)Nc2ccc(F)cc2)CC1	31.5%
Cc1nn(-c2ccccc2)c(C)c1/C=C/C(=O)OC(C)C(N)=O (stereo unspecified)	-4.83%
Cc1cc(NC(=O)CSc2nnnn2-c2ccc(F)cc2)no1	-11.5%
O=C(Nc1ccn(Cc2ccccc2F)n1)c1ccc(COc2ccc(Cl)cc2Cl)o1	33.4%
CCCCN(C(C)=O)c1ccc2c(c1)C1CC2CCN1Cc1ccccc1 (stereo unspecified)	-18%
COc1ccc(-c2c(C)nn3c(N4CCC(C(=O)N5CCCCC5)CC4)cc(C)nc23)cc1OC	-3.08%
Cc1nc2ccccc2c(=O)n1NC(=O)c1ccc(Cl)c([N+](=O)[O-])c1	32.6%
O=C1NC[C@H](CCCCN2C[C@H](Cc3ccc(O)cc3)N(CC3CCCCC3)C(=O)C2=O)N(CCc2ccccc2)C1=O	2.86%
CC(NC(=O)CN1CCN(Cc2ccc(Cl)cc2)C1=O)c1ccc2c(c1)OCCO2 (stereo unspecified)	13.5%
CC(C)Oc1ccc(Cc2n[nH]c(=S)n2Cc2ccccc2)cc1Cl	92.2% (active)
CC1(C)OC(=O)C2=C(C[C@@H](C3CCCC3)O[C@@H]2c2ccc(Cl)cc2)O1	1.8%
COC(=O)[C@H]1[C@H]2C[C@H]3c4[nH]c5ccccc5c4CCN3C[C@@H]2CC[C@@H]1O	27.2% and 5.66%
C[C@H]1COc2cc(N3CCSCC3)ccc2S(=O)(=O)N1	-13.1%
COc1ccc(-c2cn3ccc(C)cc3n2)cc1	81.6% (active)
Cc1ccc(S(=O)(=O)N2CCC(=O)N([C@H](COCc3ccccc3)C(C)C)CC2)cc1	-20.6%

Structure (SMILES)	inhibition
Cc1cc(NS(=O)(=O)c2ccc(NC(=O)c3cccnc3)cc2)nc(C)n1	14.2%
CC1=NN(c2cccc(Cl)c2)C(=O)C12CC(C)=C(C)CS2 (stereo unspecified)	-6.06%
CCOC(=O)C1=C(NC(=S)NC(=O)c2ccccc2)c2ccccc2CC1(C)C	4.16%
C=CCC[C@H](CCCCC)OC(=O)/C=C/[C@H](O)[C@@H](O)C[C@@H](O)CC=C	2.69%
C/C(=N\NC(=O)c1ccc(C)cc1)C1C(=O)c2ccccc2C1=O	-2.62%
CN(c1ccc2nc3ccccc3c(=O)n2n1)C1CCCCC1	105% (active)
Cc1ccc(C)c2[nH]c(=O)c(CCNC(=O)CC(C)C)cc12	-18.2%
O=C(COC(=O)C1CCN(S(=O)(=O)c2ccc3c(c2)OCCO3)CC1)Nc1ccccc1OC(F)F	-22.5%
O=[N+]([O-])c1c(NCCO)cc(Sc2nc3ccccc3s2)c2nonc12	9.76%
CCCCCCc1cc2cc(-c3nnc(-c4ccccc4)o3)c(=O)oc2cc1O	69.9% (active)
COc1cccc(NC(=O)Cn2c3ccc(F)cc3c3nc4n(c(=O)c32)CCS4)c1	7%
CCC(C)N1C(=O)S/C(=C/c2ccc(Sc3nc4ccccc4[nH]3)o2)C1=O (stereo unspecified)	69.5% (active)
COc1cccc(/C=C/C(=O)OCC(=O)N2CCCc3ccccc32)c1	-1.49%
C=CCC[C@@H](CCCCC)OC(=O)/C=C/[C@@H](O)[C@H](O)C[C@H](O)CC=C	2.81%
CN(C)Cc1ccc(F)cc1Sc1cc(Cl)ccc1Cl	5.28%
CC(=O)c1c(C)[nH]c(C(=O)OCC(=O)Nc2c(C)cccc2C)c1C	12.5%
Cc1ccc(N2CCN(c3ccc(C)cc3)C2c2ccccn2)cc1	-16.7%
O=S1(=O)CC(N2CCN(Cc3ccccc3F)CC2)CN1Cc1cn(Cc2ccccc2)nn1 (stereo unspecified)	5.09%
